The supplement of paper PMC10732440
± gives the standard deviation of the averaged measurements.

System: Caenorhabditis elegans N2 infected with Nematocida parisii ERTm1
Test: progeny production relative to DMSO uninfected control; higher = more progeny despite microsporidia infection (inhibition of infection with low host toxicity)
Conditions: infection time 6 days
Outline: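 Values give progeny production relative to spore-free vehicle wells, as a percentage averaged across replicates. For each of three runs per compound and dose, 100 bleach-synchronised wild-type C. elegans L1 larvae per well were grown in 96-well plates with K-medium, E. coli OP50, 15,000 N. parisii spores/μL and compound at 100 μM or 40 μM in 1% DMSO. After 6 days of shaking at 21°C, worms were Rose Bengal-stained, flatbed-scanned and counted with WorMachine.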

Structure (SMILES)	progeny production (40 µM) [%]	progeny production (100 µM) [%]
CC(=N)N1CC[C@H](SC2=C(C(=O)O)N3C(=O)[C@@H]([C@@H](C)O)[C@H]3C2)C1	4.18 ± 0.82	11.1 ± 7.9
N=C(N)c1ccc(COc2ccc(Cl)cc2)cc1	3.13 ± 0.66	7.24 ± 6.1
Nc1cc(N)c2nc(-c3ccccc3)c(Nc3ccc(F)cc3)nc2c1	4.57 ± 1.7	23.5 ± 17
CN1c2ccc(Cl)cc2N(c2ccccc2)C(=O)c2cn(Cc3ccc(CN4CCOCC4)cc3)nc21	5.41 ± 0.76	6.28 ± 3
CN(C(=O)C1(c2ccc(Cl)cc2)CCC1)c1ccccc1	2.68 ± 1.6	14.9 ± 2.4
C=C[C@]1(C)C[C@@H](OC(=O)CS[C@@H]2C[C@H]3CC[C@@H](C2)N3C)[C@]2(C)[C@H](C)CC[C@]3(CCC(=O)[C@H]32)[C@@H](C)[C@@H]1O	11.3 ± 8.7	15.1 ± 6.1
Nc1nc(NC2Cc3ccc(F)cc3C2)nc(N2CCCCC2)n1 (stereo not drawn)	5.65 ± 3.6	6.63 ± 4.3
O=C(O)c1ccccc1Sc1ncnc2sc3c(c12)CCC3	3.94 ± 1.7	25.2 ± 16
O=S(=O)(Nc1ccccc1)c1ccc(NC(=S)Nc2ccccc2)cc1	8.72 ± 4.5	11.2 ± 6.4
CCNC(=O)Nc1cc(-c2ccccc2)c(-c2cncc(C(=O)O)c2)cn1	3.89 ± 0.4	28.1 ± 28
CN(Cc1ccc(C(C)(C)C)cc1)Cc1cccc2ccccc12	5.41 ± 2	17 ± 17
O=[N+]([O-])c1cn(Cc2nc(O)nc(O)c2Br)cn1	8.41 ± 4.5	8.29 ± 4.9
O=C(NCc1ncc(C(F)(F)F)cc1Cl)c1c(Cl)cccc1Cl	3.33 ± 0.85	8.17 ± 5.4
CC(=O)N1CCN(c2ccc(OCC3COC(Cn4ccnc4)(c4ccc(Cl)cc4Cl)O3)cc2)CC1 (stereo not drawn)	5.16 ± 2.3	18 ± 6.4
O=C(/C(=C/c1ccc(Cl)cc1Cl)n1ccnc1)c1ccc(Cl)cc1	24.5 ± 2.2	89.8 ± 17
Nc1nnnn1CCOc1c2[nH]c3ccc(Cl)cc3c2cc2c1[nH]c1ccc(Cl)cc12	5.74 ± 5.8	8.85 ± 7.7
CN(C)CC(=O)Nc1ccc2[nH]c(=O)c3ccccc3c2c1	3.86 ± 0.4	14.1 ± 5
Cc1cc(Nc2ccc(F)cc2)nc(SCc2nc3ccccc3[nH]2)n1	3.08 ± 0.71	16.7 ± 14
O=C(NN1C(=O)[C@@H]2[C@@H]3C=C[C@@H]([C@H]4C[C@@H]34)[C@@H]2C1=O)c1ccc(C(F)(F)F)cc1	3.22 ± 1.3	9.48 ± 4
